Reference: PubChem BioAssay
Results filed as inconclusive are left out. The source made the active and inactive calls.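 How the source made its calls, unless noted: active means inhibition above the screen-wide mean plus 3 SD, about 51%; inactive means the rest.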

Key:
[1] = rapamycin-like changes in RPL19A-GFP expression – cell-based, S. cerevisiae, multiplex flow cytometry, primary screen (AID 1862; in the data active means percent of DMSO control GFP below about 86%;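 further: lower values mimic rapamycin by blocking the RPL19A rise seen in DMSO cells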); conditions: S. cerevisiae RPL19A-GFP strain, flow cytometry fluorescence, 3 h; at 10 µM; stronger effect = lower value
[2] = TOR pathway GLN3 branch reporter MEP2-GFP changes – S. cerevisiae, multiplex flow cytometry, primary screen (AID 1867;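 active means GFP response, as percent of the DMSO control, above the screen-wide mean plus 3 SD, about 139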;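 further: median GFP channel fluorescence of barcode-gated MEP2-GFP cells measured by flow cytometry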); conditions: S. cerevisiae MEP2-GFP strain, 3 h, at 10 µM, stronger effect = higher value, 100% means same as DMSO wells
[3] = TOR pathway RTG branch CIT2 reporter changes – S. cerevisiae, GFP fusion, multiplex flow cytometry, primary screen (AID 1870;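 active means percent response above a set limit, the screen-wide mean plus 3 SD, cut at about 130% in these data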;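 further: barcoded CIT2-GFP strain pooled with four other GFP strains with rapamycin as positive control; median GFP fluorescence per well over plate mean of DMSO wells so 100% = DMSO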); conditions: S. cerevisiae CIT2-GFP expression, 3 h, at 10 µM, stronger effect = higher value
[4] = TOR pathway LAP4-GFP level changes – S. cerevisiae, multiplex flow cytometry, primary screen (AID 1873;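 active means GFP signal, as percent of the solvent control, above the screen mean plus 3 SD, about 149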); conditions: S. cerevisiae LAP4-GFP expression, 3 h, at 10 µM, stronger effect = higher value
[5] = yeast AGP1-GFP level changes, GLN3 branch – cell-based, multiplex flow cytometry, S. cerevisiae, primary screen (AID 1887;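 active means GFP signal above the screen-wide mean plus 3 SD, that is over about 124.5% of the solvent control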;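 further: AGP1-GFP fusion strain of S. cerevisiae within a five-strain barcoded multiplex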); conditions: 3 h, at 10 µM, stronger effect = higher value
[6] = reduced mouse 2C T cell binding to pMHC/ICAM-1 vesicles – MLPCN validation set, flow cytometry, LFA-1/ICAM-1 modulator project, pilot screen (AID 2523;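 active means response below a set limit, under 55% cells CD8-positive and vesicle-bound, and CD8 cells' 90th-percentile brightness under 279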;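 on vesicle binding response: mean PE anti-B7-1 fluorescence of CD8+ cells relative to row control; 100% = QL9-loaded vesicles with DMSO vehicle in the same plate row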); conditions: 2C mouse CD8+ T cells, at 7 µM, stronger effect = lower value; double positive events: measured here: CD8+/vesicle+ event percentage
[7] = target: Integrin beta-1 (Homo sapiens) + Integrin alpha-4 (Homo sapiens) (UniProt P13612+P05556); assay: alpha4beta1 integrin LIBS antibody binding reduction – U937 cells, HUTS-21 mAb, flow cytometry, validation set, VLA-4 allosteric modulator project, pilot screen (AID 2674;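 active means inhibition above 50%, about 3 SD of the validation set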;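 further: antibody binding induced by the VLA-4 ligand LDV present at three times its Kd; 0% = LDV ligand with antibody and no compound and 100% = antibody without LDV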); conditions: HUTS-21 LIBS mAb binding, at 6.7 µM, stronger effect = higher value, binding induced by LDV ligand
Sequence of Integrin beta-1 (Homo sapiens) + Integrin alpha-4 (Homo sapiens) (P05556 whole entry, looked up): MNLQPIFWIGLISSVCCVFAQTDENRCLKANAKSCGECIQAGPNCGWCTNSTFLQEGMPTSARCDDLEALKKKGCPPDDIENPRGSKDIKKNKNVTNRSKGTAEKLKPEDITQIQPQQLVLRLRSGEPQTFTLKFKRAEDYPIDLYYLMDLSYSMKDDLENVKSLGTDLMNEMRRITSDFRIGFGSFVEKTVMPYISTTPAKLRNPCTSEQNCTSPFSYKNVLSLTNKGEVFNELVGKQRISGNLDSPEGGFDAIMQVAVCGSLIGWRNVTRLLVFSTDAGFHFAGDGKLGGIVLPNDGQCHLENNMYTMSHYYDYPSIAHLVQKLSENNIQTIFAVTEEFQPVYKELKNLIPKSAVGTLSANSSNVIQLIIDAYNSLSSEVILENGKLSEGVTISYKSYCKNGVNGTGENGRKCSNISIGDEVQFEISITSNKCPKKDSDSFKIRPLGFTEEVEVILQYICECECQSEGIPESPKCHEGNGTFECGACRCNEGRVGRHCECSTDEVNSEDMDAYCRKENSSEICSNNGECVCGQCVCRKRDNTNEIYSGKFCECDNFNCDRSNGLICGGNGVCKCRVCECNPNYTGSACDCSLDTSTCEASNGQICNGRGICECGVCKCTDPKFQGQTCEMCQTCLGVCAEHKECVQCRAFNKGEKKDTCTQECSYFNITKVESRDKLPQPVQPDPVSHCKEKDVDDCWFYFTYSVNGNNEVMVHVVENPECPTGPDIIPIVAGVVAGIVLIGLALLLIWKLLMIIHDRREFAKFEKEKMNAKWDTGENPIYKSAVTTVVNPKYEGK
Sequence of Integrin beta-1 (Homo sapiens) + Integrin alpha-4 (Homo sapiens) (P13612 whole entry, looked up): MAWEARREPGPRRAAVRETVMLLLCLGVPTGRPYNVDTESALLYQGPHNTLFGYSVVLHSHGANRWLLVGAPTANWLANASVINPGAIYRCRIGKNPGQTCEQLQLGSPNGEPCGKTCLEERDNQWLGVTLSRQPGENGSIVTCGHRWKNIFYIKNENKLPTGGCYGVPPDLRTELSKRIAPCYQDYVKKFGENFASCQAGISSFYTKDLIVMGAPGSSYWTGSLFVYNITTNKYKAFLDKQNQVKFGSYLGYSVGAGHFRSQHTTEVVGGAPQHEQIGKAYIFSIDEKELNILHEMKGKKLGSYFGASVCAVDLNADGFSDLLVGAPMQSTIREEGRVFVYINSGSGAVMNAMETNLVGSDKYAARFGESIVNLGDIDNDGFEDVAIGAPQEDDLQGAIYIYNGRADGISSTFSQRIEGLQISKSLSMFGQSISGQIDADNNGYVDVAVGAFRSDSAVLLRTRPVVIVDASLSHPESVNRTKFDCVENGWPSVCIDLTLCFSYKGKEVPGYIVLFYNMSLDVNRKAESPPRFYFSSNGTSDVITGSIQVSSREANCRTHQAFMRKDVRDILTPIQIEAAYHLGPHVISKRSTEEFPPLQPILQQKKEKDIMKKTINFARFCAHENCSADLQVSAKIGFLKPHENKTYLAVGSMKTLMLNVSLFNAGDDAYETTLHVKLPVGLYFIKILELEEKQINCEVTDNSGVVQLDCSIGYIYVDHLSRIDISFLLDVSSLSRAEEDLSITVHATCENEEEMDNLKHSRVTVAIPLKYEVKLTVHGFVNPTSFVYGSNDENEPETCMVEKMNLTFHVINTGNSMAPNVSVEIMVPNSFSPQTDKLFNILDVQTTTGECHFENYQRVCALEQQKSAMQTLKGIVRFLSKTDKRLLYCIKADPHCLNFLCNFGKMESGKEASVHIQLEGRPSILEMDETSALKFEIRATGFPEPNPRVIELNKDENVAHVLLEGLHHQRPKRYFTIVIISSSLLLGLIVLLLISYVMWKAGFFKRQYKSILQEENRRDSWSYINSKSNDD

[8] = calorie-restriction mimetic ROS inhibitors, yeast – validation compound set, pilot screen (AID 2706;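 active means superoxide response below 65% of plate, a cut near 3 SD across the whole screen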;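 further: yeast exposed to compound for one week at 30 degrees C before staining; 100% = mean of all compound wells on the same plate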); conditions: S. cerevisiae aging, superoxide DHE fluorescence; at 10 µM; stronger effect = lower value
[9] = target: Beta-adrenergic receptor kinase 1 (Homo sapiens) (UniProt P25098); assay: GRK2 binders displacing RNA aptamer, biochemical, validation, human GRK2, bead flow cytometry (AID 488806;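 active means aptamer binding inhibition above 30%, about 3 SD of noise from non-fluorescent compounds; inactive means inhibition at or below 30%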); conditions: bead-bound GRK2, FAM-aptamer displacement, at 10 µM, stronger effect = higher value
Sequence of Beta-adrenergic receptor kinase 1 (Homo sapiens) (P25098 whole entry, looked up): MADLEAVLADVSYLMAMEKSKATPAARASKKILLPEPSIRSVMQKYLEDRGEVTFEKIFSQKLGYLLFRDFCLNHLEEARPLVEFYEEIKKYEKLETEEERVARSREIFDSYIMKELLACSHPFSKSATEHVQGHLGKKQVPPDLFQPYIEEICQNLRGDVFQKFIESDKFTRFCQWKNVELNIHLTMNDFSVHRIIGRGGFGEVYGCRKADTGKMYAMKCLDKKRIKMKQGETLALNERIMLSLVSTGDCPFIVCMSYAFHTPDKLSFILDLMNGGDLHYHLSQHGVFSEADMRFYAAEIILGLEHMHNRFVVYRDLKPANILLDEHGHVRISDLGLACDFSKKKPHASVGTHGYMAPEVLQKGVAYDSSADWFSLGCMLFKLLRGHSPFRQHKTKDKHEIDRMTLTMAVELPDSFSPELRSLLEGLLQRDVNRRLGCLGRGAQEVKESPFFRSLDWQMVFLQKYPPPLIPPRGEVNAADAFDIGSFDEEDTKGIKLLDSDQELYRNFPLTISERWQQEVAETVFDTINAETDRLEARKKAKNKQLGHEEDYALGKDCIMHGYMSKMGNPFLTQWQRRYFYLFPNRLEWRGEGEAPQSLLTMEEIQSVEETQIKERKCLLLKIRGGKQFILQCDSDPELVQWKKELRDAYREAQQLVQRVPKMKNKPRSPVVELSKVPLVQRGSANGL

[10] = target: Beta-2 adrenergic receptor (Homo sapiens) (UniProt P07550); assay: agonist-induced loss of surface beta2AR – cell-based, FAP fluorogen, flow cytometry, validation set, pilot screen (AID 504459;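 active means percent response above 42, roughly 3 SD of non-fluorescent test compounds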;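 further: agonist-driven loss of surface beta2AR via internalization measured by FAP dye flow cytometry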); conditions: Am2.2-beta2AR cells, at 10 µM, stronger effect = higher value
Sequence of Beta-2 adrenergic receptor (Homo sapiens) (P07550 whole entry, looked up): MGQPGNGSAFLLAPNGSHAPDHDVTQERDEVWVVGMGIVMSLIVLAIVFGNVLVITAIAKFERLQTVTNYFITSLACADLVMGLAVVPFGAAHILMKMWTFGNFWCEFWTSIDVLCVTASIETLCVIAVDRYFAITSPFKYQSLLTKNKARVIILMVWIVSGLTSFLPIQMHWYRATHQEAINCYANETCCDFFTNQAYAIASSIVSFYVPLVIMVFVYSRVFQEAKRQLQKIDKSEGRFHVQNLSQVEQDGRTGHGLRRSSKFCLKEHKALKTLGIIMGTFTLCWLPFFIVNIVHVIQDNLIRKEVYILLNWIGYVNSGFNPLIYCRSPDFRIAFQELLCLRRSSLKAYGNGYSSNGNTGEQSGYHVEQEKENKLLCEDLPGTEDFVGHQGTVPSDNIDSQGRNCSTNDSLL

[11] = target: AP-2 complex subunit beta (Homo sapiens) (UniProt P63010); assay: beta-arrestin/AP2 interaction blockers – biochemical, validation set, GST-AP2 beads, flow cytometry, pilot screen (AID 504541;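 active means inhibition above 54%, about 3 SD of non-fluorescent compounds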;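 further: AP2 carries R879A mutation and is captured from E. coli lysate; bead-bound FITC arrestin peptide fluorescence measuring arrestin peptide binding to AP2; 0% = DMSO wells and 100% = excess unlabeled arrestin peptide control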); conditions: FITC arrestin peptide, at 10 µM, stronger effect = higher value, AP2 beta2 appendage fragment, R879A mutant
Sequence of AP-2 complex subunit beta (Homo sapiens) (P63010 whole entry, looked up, the tested form may be a part, one chain of several): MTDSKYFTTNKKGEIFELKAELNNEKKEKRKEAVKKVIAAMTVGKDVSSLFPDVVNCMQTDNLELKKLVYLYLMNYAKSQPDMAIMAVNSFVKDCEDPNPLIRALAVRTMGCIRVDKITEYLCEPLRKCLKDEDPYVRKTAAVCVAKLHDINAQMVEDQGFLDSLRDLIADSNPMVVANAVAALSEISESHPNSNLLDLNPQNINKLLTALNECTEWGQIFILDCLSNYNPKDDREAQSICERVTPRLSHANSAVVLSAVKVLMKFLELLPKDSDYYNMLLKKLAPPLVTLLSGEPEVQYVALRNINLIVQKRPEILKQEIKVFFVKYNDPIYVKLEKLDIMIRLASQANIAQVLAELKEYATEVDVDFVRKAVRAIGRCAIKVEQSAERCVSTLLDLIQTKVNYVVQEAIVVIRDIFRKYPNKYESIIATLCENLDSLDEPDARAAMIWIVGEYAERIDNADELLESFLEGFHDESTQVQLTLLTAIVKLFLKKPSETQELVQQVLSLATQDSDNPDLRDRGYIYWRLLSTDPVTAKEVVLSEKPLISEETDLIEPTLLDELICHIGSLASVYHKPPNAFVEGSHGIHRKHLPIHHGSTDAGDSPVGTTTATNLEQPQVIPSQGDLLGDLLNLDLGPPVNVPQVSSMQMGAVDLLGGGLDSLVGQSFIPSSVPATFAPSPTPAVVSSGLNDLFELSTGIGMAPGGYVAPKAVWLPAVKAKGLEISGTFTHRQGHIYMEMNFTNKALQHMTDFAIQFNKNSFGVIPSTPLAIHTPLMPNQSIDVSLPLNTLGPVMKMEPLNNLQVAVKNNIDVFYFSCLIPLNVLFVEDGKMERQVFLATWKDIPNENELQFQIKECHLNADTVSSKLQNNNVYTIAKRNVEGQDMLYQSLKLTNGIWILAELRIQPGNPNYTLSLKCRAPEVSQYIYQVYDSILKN

[12] = cytosolic pH regulators acting via V-ATPase – S. cerevisiae, pHLuorin, HTS validation (AID 504600; in the data active means response above about 15%;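 further: plate controls were DMSO for no effect and reference compound for full effect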); conditions: V-ATPase proton transport, at 10 µM, stronger effect = higher value
[13] = tested on: anti-desmoglein-3 scFv antibody binding to human DSG3; assay: blockers of pathogenic pemphigus antibody–desmoglein-3 binding – biochemical, validation compound set, bead-based, flow cytometry, pilot screen (AID 588368;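 active means binding below the plate cutoff, the plate median minus 3 SD, with a reading above zero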;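 further: signal is the median channel fluorescence of bead-bound GFP antibody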); conditions: Protein G beads, DSG3-Fc, scFv-GFP binding, at 10 µM, stronger effect = lower value
[14] = Nile Red efflux blockade in pump-expressing yeast – validation compound set, multiplex, phenotypic, pilot screen (AID 588506;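 active means efflux inhibition above 0.42, the validation set average plus 4 SD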;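 further: Nile Red retained in cells so higher fluorescence means more efflux inhibition; 0 = negative control wells and 1 = enniatin B 25 µM full block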); conditions: S. cerevisiae pump-expressing triplex, Nile Red efflux flow cytometry; at 10 µM; stronger effect = higher value; the pumps come from Candida albicans
[15] = target: ATP-binding cassette sub-family B member 6 (Homo sapiens) (UniProt Q9NP58); assay: blockers of ABCB6-driven porphyrin uptake – K562-ABCB6 cells, flow cytometry, validation set, pilot screen (AID 588550); conditions: K562-ABCB6 porphyrin accumulation, 1 h, at 10 µM, stronger effect = higher value;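 further: 0% = DMSO wells and 100% = benzethonium chloride 70 µM positive control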
Sequence of ATP-binding cassette sub-family B member 6 (Homo sapiens) (Q9NP58 whole entry, looked up): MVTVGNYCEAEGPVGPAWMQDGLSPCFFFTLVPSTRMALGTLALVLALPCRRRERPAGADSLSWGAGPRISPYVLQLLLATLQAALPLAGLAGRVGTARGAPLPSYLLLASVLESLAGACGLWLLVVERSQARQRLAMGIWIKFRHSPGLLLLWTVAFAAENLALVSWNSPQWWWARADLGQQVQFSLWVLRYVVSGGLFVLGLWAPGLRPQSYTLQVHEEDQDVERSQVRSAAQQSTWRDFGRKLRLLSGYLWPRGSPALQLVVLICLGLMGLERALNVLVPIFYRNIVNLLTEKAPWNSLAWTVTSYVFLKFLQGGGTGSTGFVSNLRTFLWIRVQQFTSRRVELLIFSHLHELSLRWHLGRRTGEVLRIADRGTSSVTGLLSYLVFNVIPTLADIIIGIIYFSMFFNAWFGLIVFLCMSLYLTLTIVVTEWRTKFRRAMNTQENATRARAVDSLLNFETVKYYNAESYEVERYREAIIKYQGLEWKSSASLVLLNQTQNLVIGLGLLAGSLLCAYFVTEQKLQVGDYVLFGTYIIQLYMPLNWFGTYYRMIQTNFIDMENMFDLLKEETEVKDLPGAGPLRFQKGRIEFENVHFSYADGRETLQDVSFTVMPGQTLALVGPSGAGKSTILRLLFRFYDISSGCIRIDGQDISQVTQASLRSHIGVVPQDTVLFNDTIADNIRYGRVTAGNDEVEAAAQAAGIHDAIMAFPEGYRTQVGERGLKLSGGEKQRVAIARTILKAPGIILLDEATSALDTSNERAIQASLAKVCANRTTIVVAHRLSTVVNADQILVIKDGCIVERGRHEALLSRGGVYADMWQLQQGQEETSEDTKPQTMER

[16] = AML differentiation inducers, ER-HoxA9 marrow cells – cell-based, GFP/MAC1 double positive, flow cytometry, validation set, primary screen (AID 588685;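 active means differentiation response of at least 50%, scaled between solvent and reference control, from cells with both markers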;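 further: compound exposure lasts four days before antibody staining and flow analysis; 0% = DMSO wells and 100% = 5 µM fulvestrant positive control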); conditions: stronger effect = higher value, normalized: vehicle 0, fulvestrant 100

SMILES | percent of DMSO control GFP [1] | GFP response vs DMSO [2] | percent response of DMSO control [3] | GFP response vs DMSO [4] | GFP response, % of DMSO [5] | double positive events [6] [%] | vesicle binding response [6] | inhibition [7] | superoxide response (% of plate) [8] | aptamer binding inhibition [9] | response [10] | inhibition [11] | response [12] | binding (% of control) [13] | efflux inhibition (fraction of control) [14] | inhibition [15] | differentiation response [16]
COc1cc2c3c(c1)C(C)CC(C)(C)N3C(=O)C2=O (stereo not given) | 92.4% (inactive) | 122% (inactive) | 110% (inactive) | 79.2% (inactive) | 94.7% (inactive) | 58.1 | 199% (inactive) | 15.2% (inactive) | 99% (inactive) | 89% (active) | 2.87% (inactive) | 0.2% (inactive) | 1.61% (inactive) | 105% (inactive) | 0.37 (inactive) | 12% (inactive) | 1.64% (inactive)
CCOC(=O)c1oc2cc(O)cc(C)c2c(=O)c1-c1cscn1 | 100% (inactive) | 105% (inactive) | 91% (inactive) | 119% (inactive) | 102% (inactive) | 58.7 | 182% (inactive) | 3.67% (inactive) | 101% (inactive) | 4% (inactive) | -3.97% (inactive) | 24.6% (inactive) | -5.59% (inactive) | 101% (inactive) | -0.06 (inactive) | 3% (inactive) | 5.6% (inactive)
COc1cccc(CN2C(=O)N(C(C)C)C(N(O)C(=O)NC(C)C)C2(C)C)c1OC (stereo not given) | 98.2% (inactive) | 103% (inactive) | 115% (inactive) | 97.3% (inactive) | 101% (inactive) | 67.3 | 216% (inactive) | -11.9% (inactive) | 84.9% (inactive) | -1% (inactive) | -7.26% (inactive) | -6.77% (inactive) | -0.84% (inactive) | 97.4% (inactive) | -0.04 (inactive) | 26% (inactive) | 7.09% (inactive)
O=C(CC1(O)C(=O)Nc2ccccc21)c1ccccc1O (stereo not given) | 100% (inactive) | 104% (inactive) | 97.8% (inactive) | 103% (inactive) | 101% (inactive) | 61.5 | 195% (inactive) | -6.68% (inactive) | 102% (inactive) | 3% (inactive) | 5.92% (inactive) | -2.48% (inactive) | 17.1% (active) | 99.5% (inactive) | -0.04 (inactive) | 3% (inactive) | 12.9% (inactive)
COc1ccc(C(=O)N2c3cc4c(cc3C(C)=CC2(C)C)OCO4)cc1 | 97.8% (inactive) | 103% (inactive) | 98.9% (inactive) | 116% (inactive) | 93.4% (inactive) | 56.6 | 40.1% (inactive) | -2.53% (inactive) | 98.5% (inactive) | 5% (inactive) | 4.24% (inactive) | -10.4% (inactive) | -0.49% (inactive) | 96.1% (inactive) | -0.04 (inactive) | 10% (inactive) | -1.71% (inactive)
